The nature of experiment [1]: ATG_TGFb_CIS: Attagene CIS-FACTORIAL HepG2 Assay for human Transforming Growth Factor (TGF) (AID 2282967; active = hit-call score of the fitted dose curve at least 0.9, where 1 is the maximum; inactive = score below 0.9). The following applies: HepG2 Attagene CIS TGFb reporter, mRNA transcription; actives raise or lower the signal. Summed up:
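HepG2 cells transiently transfected with cis-promoter-driven multiplexed reporter units; 24 h compound exposure. Reporter mRNA measured by RT-PCR, 6-FAM labeling, HpaI digestion and capillary electrophoresis; bidirectional fit versus DMSO baseline.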

A short description of experiment [2]: ATG_VDRE_CIS: Attagene CIS-FACTORIAL HepG2 Assay for human Vitamin D Receptor Element (VDRE) (AID 2282968; active = hit-call score of the fitted dose curve at least 0.9, where 1 is the maximum; inactive = score below 0.9). As to conditions: HepG2 VDRE cis-reporter transcription, actives raise or lower the signal. In short, it runs like this:
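In transiently transfected HepG2 liver cells, gain or loss of reporter mRNA after 24 h exposure is scored relative to DMSO, using fluorescence detection by capillary electrophoresis of RT-PCR products.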

Experiment [3] has as its target Nuclear receptor subfamily 1 group I member 3 (Homo sapiens) (UniProt Q14994). In words: ATG_CAR_TRANS: Attagene TRANS-FACTORIAL HepG2 Assay for human Constitutive Androstane Receptor (CAR) (AID 2282969).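 Note: activators raise reporter mRNA above DMSO so AC50 marks induction.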 The following applies: HepG2 Attagene TRANS-FACTORIAL CAR reporter. Summed up:
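Readout is reporter mRNA induction, quantified by fluorescent primer extension and capillary electrophoresis after RT-PCR. Cells were HepG2 transiently carrying chimeric NR-Gal4 constructs with GAL4-UAS reporters, treated for 24 h; activity scored upward from DMSO.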

The target of experiment [4] is Estrogen receptor (Homo sapiens) (UniProt P03372). In words: ATG_ERa_TRANS: Attagene TRANS-FACTORIAL HepG2 Assay for human Estrogen Receptor alpha (ERa) (AID 2282970). As to conditions: HepG2 Attagene TRANS ERa GAL4 reporter, mRNA. Summed up: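 After 24 h of compound treatment, RNA from HepG2 cells bearing transfected GAL4-UAS reporter constructs is converted to cDNA, amplified and fluorescently labelled. Capillary electrophoresis resolves the ERa-linked reporter; DMSO serves as negative control.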
Chain of Estrogen receptor (Homo sapiens) (P03372 whole entry, looked up, the tested form may be a part): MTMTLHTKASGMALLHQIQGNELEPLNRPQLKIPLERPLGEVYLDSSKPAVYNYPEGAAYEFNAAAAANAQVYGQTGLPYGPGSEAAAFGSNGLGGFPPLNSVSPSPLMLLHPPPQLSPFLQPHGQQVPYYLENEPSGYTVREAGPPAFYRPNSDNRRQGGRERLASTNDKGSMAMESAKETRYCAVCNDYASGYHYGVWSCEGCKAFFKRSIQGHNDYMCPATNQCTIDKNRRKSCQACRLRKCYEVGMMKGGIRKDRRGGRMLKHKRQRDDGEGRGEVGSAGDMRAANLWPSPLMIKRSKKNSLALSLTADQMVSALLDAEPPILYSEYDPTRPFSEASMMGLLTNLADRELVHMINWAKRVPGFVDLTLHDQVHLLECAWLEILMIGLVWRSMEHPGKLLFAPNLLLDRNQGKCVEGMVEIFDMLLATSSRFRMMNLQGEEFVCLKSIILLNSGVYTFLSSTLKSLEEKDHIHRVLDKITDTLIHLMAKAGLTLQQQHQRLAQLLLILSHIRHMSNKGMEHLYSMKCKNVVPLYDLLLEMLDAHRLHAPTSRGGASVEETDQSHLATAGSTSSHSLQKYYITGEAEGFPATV

The target in experiment [5] is Steroid hormone receptor ERR1 (Homo sapiens) (UniProt P11474). In words: ATG_ERRa_TRANS: Attagene TRANS-FACTORIAL HepG2 Assay for human Estrogen-Related Receptor alpha (ERRa) (AID 2282971). As to conditions: HepG2 Attagene TRANS reporter, ERRa transactivation. Summed up:
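Transfected HepG2, 24 h dosing, ERRa-Gal4 chimera driving GAL4-UAS reporter. Readout: reporter mRNA via RT-PCR plus capillary electrophoresis (fluorescence). Positive direction vs DMSO control.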

Experiment [6] has as its target X-box-binding protein 1 (Homo sapiens) (UniProt P17861). The experiment is described as follows: ATG_Xbp1_CIS: Attagene CIS-FACTORIAL HepG2 Assay for human X-box Binding Protein 1 (XBP1) (AID 2282972; active = hit-call score of the fitted dose curve at least 0.9, where 1 is the maximum; inactive = score below 0.9). As to conditions: HepG2 XBP1 cis-element reporter, Attagene multiplex; actives raise or lower the signal. Summed up:
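HepG2 cells transiently transfected with multiple cis-element reporter units report endogenous TF activity; 24 h exposure, then reporter mRNA measured by RT-PCR, 6-FAM labelling, HpaI digestion and capillary electrophoresis. Bidirectional fitting versus DMSO.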

The target in experiment [7] is Androgen receptor (Homo sapiens) (UniProt P10275). The experiment is described as follows: ATG_AR_TRANS: Attagene TRANS-FACTORIAL HepG2 Assay for human Androgen Receptor (AR) (AID 2282973). The following applies: HepG2 Attagene TRANS-FACTORIAL AR reporter transcription. In short, it runs like this:
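Readout is reporter transcript abundance, quantified by fluorescent RT-PCR products separated on capillary electrophoresis. Human HepG2 liver cells carried transiently transfected NR-Gal4 chimera plus GAL4-UAS reporter constructs and were dosed for 24 h; activity scored upward versus DMSO.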

The nature of experiment [8]: ATG_M_19_TRANS: Attagene TRANS-FACTORIAL HepG2 Assay for M19 Transcription Factor (Internal Marker) (AID 2282974). The following applies: HepG2 Attagene TRANS-FACTORIAL M19 internal marker reporter. In short, it runs like this: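 24 h chemical exposure of transiently transfected HepG2 (MRTU library). RNA → oligo(dT) RT → PCR → 6-FAM labelling → HpaI cut → CE fluorescence. Positive-direction fit vs DMSO baseline; background internal-marker readout.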

Experiment [9] can be described thus: ATG_GAL4_TRANS: Attagene TRANS-FACTORIAL HepG2 Assay for GAL4 (Internal Marker) (AID 2282976). As to conditions: HepG2 Attagene TRANS GAL4 internal marker reporter. In short, it runs like this: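 RT-PCR/capillary electrophoresis readout of reporter mRNA. HepG2, transient MRTU transfection (GAL4-UAS reporters), 24 h compound exposure. Background-control endpoint, positive direction vs DMSO baseline.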

Experiment [10] deals with Estrogen-related receptor gamma (Homo sapiens) (UniProt P62508). In words: ATG_ERRg_TRANS: Attagene TRANS-FACTORIAL HepG2 Assay for human Estrogen-Related Receptor gamma (ERRg) (AID 2282977).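 Note: hits increase reporter signal over DMSO so potencies reflect activators.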 The following applies: HepG2 Attagene TRANS reporter, ERRg transactivation. In short, it runs like this:
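HepG2 cells transiently transfected with multiplexed GAL4-UAS reporter units and chimeric NR-Gal4 constructs were exposed to test chemicals for 24 h. Reporter mRNA was measured by RT-PCR, 6-FAM primer extension, HpaI digestion and capillary electrophoresis; gain-of-signal versus DMSO.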

Experiment [11] has as its target Bile acid receptor (Homo sapiens) (UniProt Q96RI1). The experiment is described as follows: ATG_FXR_TRANS: Attagene TRANS-FACTORIAL HepG2 Assay for Farnesoid X Receptor (FXR) (AID 2282979).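 Note: hits raise reporter mRNA above DMSO so AC50 marks FXR activation.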 The following applies: HepG2 Attagene TRANS FXR-GAL4 reporter transcription. In short, it runs like this: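 Read-out: fluorescent reporter transcripts quantified by capillary electrophoresis after RT-PCR of total RNA. Source cells were HepG2 transiently carrying chimeric NR-GAL4 plus GAL4-UAS reporter units, dosed 24 h. Activity fitted upward relative to DMSO baseline.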

Experiment [12] addresses Hepatocyte nuclear factor 4-alpha (Homo sapiens) (UniProt P41235). In words: ATG_HNF4a_TRANS: Attagene TRANS-FACTORIAL HepG2 Assay for human Hepatocyte Nuclear Factor 4 alpha (HNF4a) (AID 2282982). As to conditions: HepG2 HNF4a transactivation reporter, mRNA readout. Summed up:
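Transfected HepG2 reporter cells are dosed for 24 h; reporter RNA is reverse-transcribed, amplified, fluorescently labelled and HpaI-digested before CE sizing. Positive-direction fit against DMSO.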

The nature of experiment [13]: ATG_M_32_TRANS: Attagene TRANS-FACTORIAL HepG2 Assay for M32 Transcription Factor (Internal Marker) (AID 2282984).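 Note: transcript level of a background control reporter unit measured by RT-PCR and capillary electrophoresis.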 The following applies: HepG2 Attagene TRANS M32 internal marker reporter. Summed up:
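Using transiently transfected HepG2 cells exposed to test chemicals for 24 h, reporter transcripts are converted to labelled cDNA fragments and quantified by capillary electrophoresis. DMSO defines the activity baseline.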

In experiment [14] the target is Transcriptional activator Myb (Homo sapiens) (UniProt P10242). The experiment is described as follows: ATG_Myb_CIS: Attagene CIS-FACTORIAL HepG2 Assay for human Myeloblastosis (Myb) Proto-Oncogene Transcription Factor (AID 2282986; active = hit-call score of the fitted dose curve at least 0.9, where 1 is the maximum; inactive = score below 0.9). The following applies: HepG2 Attagene CIS-FACTORIAL Myb reporter transcription; actives raise or lower the signal. In short, it runs like this:
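HepG2, transient MRTU transfection (cis-element promoters, endogenous TF activity), 24 h compound exposure. Readout: reporter mRNA via RT-PCR, 6-FAM labeling, HpaI digest, capillary electrophoresis. Gain/loss fit vs DMSO.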

Experiment [15] addresses Nuclear respiratory factor 1 (Homo sapiens) (UniProt Q16656). The experiment is described as follows: ATG_NRF1_CIS: Attagene CIS-FACTORIAL HepG2 Assay for human Nuclear Respiratory Factor 1 (NRF1) Orphan Gene (AID 2282987; active = hit-call score of the fitted dose curve at least 0.9, where 1 is the maximum; inactive = score below 0.9). The following applies: HepG2 NRF1 cis-element reporter, Attagene multiplex; actives raise or lower the signal. Summed up:
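Endogenous NRF1-driven reporter transcription measured in transiently transfected human HepG2 liver cells. Readout: reporter mRNA by RT-PCR and capillary electrophoresis with fluorescence detection, 24 h post-dosing. Gain or loss of signal fitted relative to DMSO baseline.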

Experiment [16] deals with Oxysterols receptor LXR-alpha (Homo sapiens) (UniProt Q13133). The experiment is described as follows: ATG_LXRa_TRANS: Attagene TRANS-FACTORIAL HepG2 Assay for human Liver X Receptor alpha (LXRa) (AID 2282980). As to conditions: HepG2 Attagene TRANS reporter, LXRa transactivation. In short, it runs like this: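 Read-out: reporter transcript levels by RT-PCR plus capillary electrophoresis, fluorescence intensity. Transiently transfected HepG2, exogenous NR-GAL4 chimera, GAL4-UAS reporters; 24 h compound exposure. Activity = increase over DMSO negative control.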
Chain of Oxysterols receptor LXR-alpha (Homo sapiens) (Q13133 whole entry, looked up, the tested form may be a part): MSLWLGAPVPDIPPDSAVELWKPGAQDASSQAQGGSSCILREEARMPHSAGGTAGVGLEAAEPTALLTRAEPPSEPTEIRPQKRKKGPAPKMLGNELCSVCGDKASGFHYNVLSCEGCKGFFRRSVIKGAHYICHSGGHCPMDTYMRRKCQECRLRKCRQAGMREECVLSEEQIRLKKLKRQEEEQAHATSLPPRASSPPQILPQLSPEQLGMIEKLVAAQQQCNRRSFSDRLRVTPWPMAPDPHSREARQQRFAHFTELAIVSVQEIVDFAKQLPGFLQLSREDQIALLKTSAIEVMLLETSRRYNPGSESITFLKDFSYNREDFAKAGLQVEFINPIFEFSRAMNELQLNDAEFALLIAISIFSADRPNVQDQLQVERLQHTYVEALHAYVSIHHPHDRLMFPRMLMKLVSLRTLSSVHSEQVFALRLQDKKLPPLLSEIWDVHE

The nature of experiment [17]: ATG_M_06_TRANS: Attagene TRANS-FACTORIAL HepG2 Assay for M06 Transcription Factor (Internal Marker) (AID 2282983). The following applies: HepG2 Attagene TRANS M06 internal marker reporter. Summed up: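 After a 24 h chemical treatment of transfected HepG2, RNA underwent DNase I treatment, reverse transcription and reporter-specific PCR; labelled, HpaI-digested products were sized by capillary electrophoresis. Signal increase relative to DMSO defined activity.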

The target of experiment [18] is Glucocorticoid receptor (Homo sapiens) (UniProt P04150). In words: ATG_GR_TRANS: Attagene TRANS-FACTORIAL HepG2 Assay for human Glucocorticoid Receptor (GR) (AID 2282978).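 Note: activators score as hits since higher reporter transcript over DMSO is fitted.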 As to conditions: HepG2 Attagene TRANS GR reporter, mRNA transcription. In short, it runs like this: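 Transient MRTU transfection of HepG2 (GAL4-UAS reporters, exogenous NR-GAL4 chimeras), 24 h dosing. Readout: reporter transcript via RT-PCR + capillary electrophoresis fluorescence. Positive direction vs DMSO baseline.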
Chain of Glucocorticoid receptor (Homo sapiens) (P04150 whole entry, looked up, the tested form may be a part): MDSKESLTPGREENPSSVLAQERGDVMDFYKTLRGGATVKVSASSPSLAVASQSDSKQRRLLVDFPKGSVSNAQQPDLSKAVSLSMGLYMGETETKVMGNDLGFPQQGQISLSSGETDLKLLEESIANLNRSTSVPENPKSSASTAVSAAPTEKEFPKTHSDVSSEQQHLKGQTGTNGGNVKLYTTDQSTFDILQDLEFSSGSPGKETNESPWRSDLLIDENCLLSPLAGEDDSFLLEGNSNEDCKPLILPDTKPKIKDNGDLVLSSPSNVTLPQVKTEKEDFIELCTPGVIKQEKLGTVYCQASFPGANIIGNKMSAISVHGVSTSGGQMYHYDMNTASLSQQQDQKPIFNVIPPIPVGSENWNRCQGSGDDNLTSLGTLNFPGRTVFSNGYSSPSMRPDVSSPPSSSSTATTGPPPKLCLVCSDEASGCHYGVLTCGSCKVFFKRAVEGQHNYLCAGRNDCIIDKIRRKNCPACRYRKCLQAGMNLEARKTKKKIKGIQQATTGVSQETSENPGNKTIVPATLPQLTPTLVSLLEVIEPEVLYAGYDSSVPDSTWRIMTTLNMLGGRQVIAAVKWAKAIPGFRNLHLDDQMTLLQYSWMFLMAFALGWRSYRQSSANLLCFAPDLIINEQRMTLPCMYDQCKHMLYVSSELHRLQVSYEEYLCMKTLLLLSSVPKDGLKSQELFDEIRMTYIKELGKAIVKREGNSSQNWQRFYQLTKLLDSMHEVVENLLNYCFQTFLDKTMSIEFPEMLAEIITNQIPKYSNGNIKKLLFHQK

Experiment [19] has as its target Nuclear receptor subfamily 4 group A member 2 (Homo sapiens) (UniProt P43354). The experiment is described as follows: ATG_NURR1_TRANS: Attagene TRANS-FACTORIAL HepG2 Assay for human Nuclear Receptor Related Protein 1 (NURR1) (AID 2282985). As to conditions: HepG2 Attagene TRANS reporter, mRNA readout. Summed up: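 Cells: HepG2, transiently transfected. Exposure: 24 h. Detection: fluorescence of labelled RT-PCR products separated by capillary electrophoresis; upward fit versus DMSO.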

In experiment [20] the target is Oxysterols receptor LXR-beta (Homo sapiens) (UniProt P55055). The experiment is described as follows: ATG_LXRb_TRANS: Attagene TRANS-FACTORIAL HepG2 Assay for human Liver X Receptor beta (LXRb) (AID 2282981). The following applies: HepG2 Attagene TRANS GAL4-LXRb reporter, mRNA. In short, it runs like this:
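Cells: HepG2, transiently transfected with GAL4-UAS reporter units plus LXRb-Gal4 fusion. Treatment: 24 h. Detection: reporter mRNA by RT-PCR, 6-FAM labelling, HpaI digestion, capillary electrophoresis.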

Structures are written as SMILES. Inconclusive results are not listed. Some compounds were tested as several samples or in several runs, with calls that do not always agree. Activity calls are given as the source filed them. Rule for the calls, unless noted: active = hit-call score of the fitted dose curve at least 0.9, where 1 is the maximum; inconclusive = response in the unintended direction; inactive = score below 0.9.

As usually defined, the AC50 is the midpoint of the concentration-response curve, whichever way the signal moves.

Chain of Nuclear receptor subfamily 1 group I member 3 (Homo sapiens) (Q14994 whole entry, looked up, the tested form may be a part): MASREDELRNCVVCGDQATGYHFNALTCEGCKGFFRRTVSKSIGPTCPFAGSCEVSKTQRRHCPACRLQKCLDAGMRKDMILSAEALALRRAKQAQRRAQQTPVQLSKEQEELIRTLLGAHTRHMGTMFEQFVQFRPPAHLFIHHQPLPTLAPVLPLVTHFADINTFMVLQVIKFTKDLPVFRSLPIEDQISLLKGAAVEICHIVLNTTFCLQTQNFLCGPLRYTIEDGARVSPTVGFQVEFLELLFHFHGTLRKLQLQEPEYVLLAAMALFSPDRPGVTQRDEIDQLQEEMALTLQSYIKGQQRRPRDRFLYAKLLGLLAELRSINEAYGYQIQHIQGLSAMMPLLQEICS
Chain of Nuclear respiratory factor 1 (Homo sapiens) (Q16656 whole entry, looked up): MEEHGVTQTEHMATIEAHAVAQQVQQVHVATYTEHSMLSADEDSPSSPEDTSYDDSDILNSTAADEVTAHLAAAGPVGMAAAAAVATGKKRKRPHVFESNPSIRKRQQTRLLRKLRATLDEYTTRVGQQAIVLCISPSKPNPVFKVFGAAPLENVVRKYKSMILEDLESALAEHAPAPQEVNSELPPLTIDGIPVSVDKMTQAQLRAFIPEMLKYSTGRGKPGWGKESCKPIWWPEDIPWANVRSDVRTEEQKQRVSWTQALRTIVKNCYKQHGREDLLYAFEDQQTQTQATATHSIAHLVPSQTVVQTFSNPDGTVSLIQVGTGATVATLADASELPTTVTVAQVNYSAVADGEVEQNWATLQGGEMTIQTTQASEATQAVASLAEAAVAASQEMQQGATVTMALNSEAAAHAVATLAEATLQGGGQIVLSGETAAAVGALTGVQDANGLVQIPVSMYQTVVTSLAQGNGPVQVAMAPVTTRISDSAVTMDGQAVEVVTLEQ
Chain of X-box-binding protein 1 (Homo sapiens) (P17861 whole entry, looked up): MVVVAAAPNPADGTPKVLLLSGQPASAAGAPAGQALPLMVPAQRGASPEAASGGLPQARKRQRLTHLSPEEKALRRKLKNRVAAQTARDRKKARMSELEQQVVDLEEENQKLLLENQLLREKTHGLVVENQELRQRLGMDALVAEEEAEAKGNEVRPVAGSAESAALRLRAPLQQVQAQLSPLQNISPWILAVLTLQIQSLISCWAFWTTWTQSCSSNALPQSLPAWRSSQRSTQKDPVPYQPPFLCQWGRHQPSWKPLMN
Chain of Transcriptional activator Myb (Homo sapiens) (P10242 whole entry, looked up): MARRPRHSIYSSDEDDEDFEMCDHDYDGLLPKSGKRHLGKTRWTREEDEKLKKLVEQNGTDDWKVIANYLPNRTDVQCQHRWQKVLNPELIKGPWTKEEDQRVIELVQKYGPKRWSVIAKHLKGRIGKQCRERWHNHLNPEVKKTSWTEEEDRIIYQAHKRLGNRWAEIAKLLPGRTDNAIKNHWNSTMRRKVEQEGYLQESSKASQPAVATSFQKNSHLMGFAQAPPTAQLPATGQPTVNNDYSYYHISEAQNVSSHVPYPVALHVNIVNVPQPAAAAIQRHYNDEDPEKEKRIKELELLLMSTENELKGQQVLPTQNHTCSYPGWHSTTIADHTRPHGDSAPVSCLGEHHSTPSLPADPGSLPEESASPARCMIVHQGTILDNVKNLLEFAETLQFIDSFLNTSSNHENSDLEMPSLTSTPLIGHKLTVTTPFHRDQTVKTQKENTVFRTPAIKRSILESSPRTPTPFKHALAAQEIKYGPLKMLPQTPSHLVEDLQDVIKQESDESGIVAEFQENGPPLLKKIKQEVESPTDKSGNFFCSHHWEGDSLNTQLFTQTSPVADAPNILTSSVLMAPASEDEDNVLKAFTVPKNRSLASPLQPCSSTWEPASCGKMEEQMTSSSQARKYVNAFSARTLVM
Chain of Hepatocyte nuclear factor 4-alpha (Homo sapiens) (P41235 whole entry, looked up): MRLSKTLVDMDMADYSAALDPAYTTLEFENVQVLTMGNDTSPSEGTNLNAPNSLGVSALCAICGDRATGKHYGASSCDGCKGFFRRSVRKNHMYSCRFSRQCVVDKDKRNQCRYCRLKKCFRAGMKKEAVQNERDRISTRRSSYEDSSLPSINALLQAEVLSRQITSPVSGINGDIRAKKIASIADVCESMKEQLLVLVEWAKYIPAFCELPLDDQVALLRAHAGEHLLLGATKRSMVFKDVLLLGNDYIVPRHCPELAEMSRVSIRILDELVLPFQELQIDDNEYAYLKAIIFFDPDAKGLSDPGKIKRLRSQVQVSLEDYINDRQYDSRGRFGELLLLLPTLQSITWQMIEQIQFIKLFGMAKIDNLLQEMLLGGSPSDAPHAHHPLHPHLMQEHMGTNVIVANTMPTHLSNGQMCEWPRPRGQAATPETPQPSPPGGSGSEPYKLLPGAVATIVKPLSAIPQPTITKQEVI
Chain of Bile acid receptor (Homo sapiens) (Q96RI1 whole entry, looked up, the tested form may be a part): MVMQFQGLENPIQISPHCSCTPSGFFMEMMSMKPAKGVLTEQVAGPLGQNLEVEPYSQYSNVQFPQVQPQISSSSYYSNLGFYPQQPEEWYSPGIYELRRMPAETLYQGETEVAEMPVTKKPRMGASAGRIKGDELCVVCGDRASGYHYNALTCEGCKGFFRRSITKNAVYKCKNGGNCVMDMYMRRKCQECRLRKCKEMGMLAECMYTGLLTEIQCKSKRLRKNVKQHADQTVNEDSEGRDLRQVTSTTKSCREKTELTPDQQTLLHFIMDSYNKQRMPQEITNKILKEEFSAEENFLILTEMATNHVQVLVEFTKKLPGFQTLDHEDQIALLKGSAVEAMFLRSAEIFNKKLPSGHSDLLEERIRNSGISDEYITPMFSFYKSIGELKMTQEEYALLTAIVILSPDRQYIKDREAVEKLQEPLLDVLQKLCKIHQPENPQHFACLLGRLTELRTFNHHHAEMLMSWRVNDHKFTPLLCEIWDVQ
Chain of Estrogen-related receptor gamma (Homo sapiens) (P62508 whole entry, looked up, the tested form may be a part): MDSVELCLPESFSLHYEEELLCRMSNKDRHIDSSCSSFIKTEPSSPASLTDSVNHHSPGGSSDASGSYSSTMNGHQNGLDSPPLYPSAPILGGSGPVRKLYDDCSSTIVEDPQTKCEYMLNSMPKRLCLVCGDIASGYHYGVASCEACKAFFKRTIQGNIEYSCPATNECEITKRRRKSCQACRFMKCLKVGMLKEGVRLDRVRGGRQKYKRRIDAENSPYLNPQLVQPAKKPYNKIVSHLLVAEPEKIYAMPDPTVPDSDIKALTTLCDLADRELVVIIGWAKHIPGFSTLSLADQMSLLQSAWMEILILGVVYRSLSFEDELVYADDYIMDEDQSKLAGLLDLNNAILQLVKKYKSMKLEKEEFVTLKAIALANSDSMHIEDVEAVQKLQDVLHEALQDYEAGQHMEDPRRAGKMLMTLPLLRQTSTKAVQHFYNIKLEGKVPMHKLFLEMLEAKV

For `N#Cc1ccccc1N`, the outcome in experiment [1], in experiment [2], in [3], in experiment [4], in experiment [5] and in experiment [6] was inactive. Also, the result in [7], in experiment [8], in experiment [9], in experiment [10], in [11] and in [12] was inactive. Also, the compound was called inactive in experiment [13], in [14] and in experiment [15].

With `CC[N+](CC)(CC)CC`, the AC50 in experiment [1] was 1070 nM (active). In addition, the compound was classed as inactive in experiment [1], in [2], in experiment [3], in experiment [6], in experiment [9] and in [16]. For the same compound, the compound was classed as inactive in experiment [17], in experiment [13], in [14] and in [15].

As for `CN(C)c1ccc(N=O)cc1`, the compound was classed as inactive in [1], in experiment [2], in [3], in experiment [4], in experiment [5] and in [6]. For the same compound, the result in [10], in experiment [18], in [11], in [16], in [12] and in [17] was inactive. In addition, the result in experiment [13], in [14] and in experiment [15] was inactive.

`O=C(NC(=O)c1c(F)cccc1F)Nc1ccc(Cl)cc1`: the result in experiment [1], in experiment [2], in experiment [3], in experiment [4], in experiment [6] and in [8] was inactive. Also, the call in experiment [11], in experiment [16], in experiment [12], in experiment [17], in experiment [13] and in experiment [19] was inactive. Moreover, the result in experiment [14] and in [15] was inactive.

For `CS(=O)(=O)c1ccc(C(=O)C2C(=O)CCCC2=O)c(Cl)c1COCC(F)(F)F`, the outcome in experiment [1], in experiment [2], in experiment [3], in experiment [4], in experiment [6] and in experiment [8] was inactive. Besides, the result in experiment [9], in [10], in experiment [18], in experiment [16], in experiment [20] and in [17] was inactive. For the same compound, the compound was classed as inactive in [13], in experiment [14] and in experiment [15].

The record behind these values is PubChem BioAssay (EPA / NIEHS).
